# About 79,000 compounds went through this panel and 15% of them were active in at least one assay; those are over-represented in the sample as a whole. Active and inactive are the calls of the source. Cut-off read from the data, not from the text of the source: active = growth inhibition above about 70%; inactive = the rest.
# Assay: NCI Yeast Anticancer Drug Screen. Data for the rad50 strain (AID 155);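 note: 0% = growth of vehicle-only cultures of the same strain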
# Details: S. cerevisiae rad50 strain growth inhibition; at 50.0 µM; stronger effect = higher value
# How it was run: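 Relative growth inhibition (compound vs vehicle) was measured in yeast with a defined repair-gene alteration.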
row,Compound,growth inhibition
1,CN=C1NS(=O)(=O)c2ccccc21,15.8% (inactive)
2,COc1cc(CSc2ccc(O)cc2)cc(OC)c1OC,79.1% (active)
3,CN(C)CCCNc1c2ccccc2nc2cccc([N+](=O)[O-])c12,89.4% (active)
4,CCCCCCCCCCCCCCCc1ncc(C)[nH]1,99.1% (active)

# Assay: NCI Yeast Anticancer Drug Screen. Data for the mec2-1 strain (AID 157)
# Details: S. cerevisiae mec2-1 strain, at 5.0 µM (retest, dose inferred, filed as 0.5), stronger effect = higher value
# How it was run: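 Mutant yeast (mec2-1) grown with compound; growth inhibition relative to vehicle control reported.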
row,Compound,growth inhibition
1,S=C(Nc1cc(Cl)cc(Cl)c1)SCc1ccccc1,25% (inactive)
2,CCCOc1cc(C(=O)OCCN(CC)CC)cc(OCCC)c1OCCC,6% (inactive)
3,C=C1C(=O)[C@@]23CC[C@H]4[C@@](C)(CCC[C@@]4(C)C(=O)OC)[C@@H]2CC[C@]1(O)C3,92% (active)
4,CCCSc1ncnc2nc(C)[nH]c12,3% (inactive)
5,O=C1C=CC(=O)N1CCCCCCN1C(=O)C=CC1=O,29% (inactive)
6,CCOC(=O)c1[nH]c2c([N+](=O)[O-])cccc2c1[N+](=O)[O-],-16% (inactive)
7,CSC(=S)/C(=C/Nc1ncccn1)c1ccccc1,3% (inactive)
8,N#CNc1nc(N)c(-c2ccc(Cl)cc2)c(C(=O)Nc2ccc(Cl)c(Cl)c2)n1,-3% (inactive)
9,COc1ccc2c(c1)c(=O)c1c(NCCN(C)C)ccc3nnn2c31,-18% (inactive)
10,CCC[CH2][Sn]([S][Sn]([CH2]CCC)([c]1ccccc1)[c]1ccccc1)([c]1ccccc1)[c]1ccccc1,93% (active)
11,CCC1=CCC2C(=O)c3cc4ccccc4cc3C(=O)C2C1 (stereo not drawn),11% (inactive)
12,Cc1ccccc1NC(=O)C1C(=O)N(c2ccccc2C)C(=O)/C1=N/O (stereo not drawn),3% (inactive)
13,CCCCc1[nH]ccc2c(C)c3nc4ccccc4c3cc12,-8% (inactive)
14,O=C(O)C(Br)C(Br)C(=O)Nc1ccc(Cl)c(Cl)c1 (stereo not drawn),52% (inactive)
15,Cc1cc(C)c2c(c1)sc1nncn12,57% (inactive)
16,CC(=O)C(C=O)C(C)=O.CC(=O)CC(C)=O.CC(=O)CC(C)=O.[Ru],60% (inactive)
17,COc1ccc(NC(=O)CCC(=O)C(C)C(=O)c2ccccc2)cc1 (stereo not drawn),-1% (inactive)
18,CCCCCCCCCCCCCC(=O)CC(=O)c1c(O)cccc1O,-3% (inactive)
19,Cc1ccc(NC(=S)SCc2ccco2)cc1Cl,5% (inactive)
20,Cc1nc(N)nn1C,0% (inactive)

row,Compound,growth inhibition
1,Cc1cccc(O)c(=O)c1,-5% (inactive)
2,O=C1C=CC(=O)N1c1ccc(-c2nc3ccccc3o2)cc1,70% (active)
3,NC1=NC(c2ccccc2)CC(c2cc(Cl)cc(Br)c2O)=N1 (stereo not drawn),-3% (inactive)
4,CCCCCCCCCCCc1ccn[nH]1,3% (inactive)
5,CC(=O)Oc1c(-c2ccccc2)cc([N+](=O)[O-])cc1[N+](=O)[O-],19% (inactive)
6,COc1cccc2c1C1c3ccccc3Sc3cccc(c31)O2 (stereo not drawn),6% (inactive)
7,O=C1CC(O)C=C1Nc1ccc(Cl)cc1 (stereo not drawn),-3% (inactive)
8,C=CCNC(=S)N/N=C(/c1ccccn1)C(C)C,-1% (inactive)
9,CCCCCCCCCCCCCCCC[N+](C)(C)c1ccccc1,98% (active)
10,O=C(NC(OCc1ccccc1)(C(F)(F)F)C(F)(F)F)OCc1ccccc1,-5% (inactive)
11,Cc1cc2oc3c(ccc(=O)n3C)c(=O)c2c(C)c1Cl,10% (inactive)
12,COc1cc2c(cc1OC)C(=O)C(C)(c1ccccc1)NC2 (stereo not drawn),9% (inactive)
13,CCC(C)NCCNc1cc(OC)cc2cccnc12 (stereo not drawn),1% (inactive)
14,CN(C)CCCN=c1c2ccccc2n(O)c2ccccc12,-16% (inactive)
15,N#CCc1ccccc1-c1cccc2ccccc12,0% (inactive)
16,CN=C1NS(=O)(=O)c2ccccc21,8% (inactive)
17,COc1cc(CSc2ccc(O)cc2)cc(OC)c1OC,-18% (inactive)
18,CN(C)CCCNc1c2ccccc2nc2cccc([N+](=O)[O-])c12,95% (active)
19,CCCCCCCCCCCCCCCc1ncc(C)[nH]1,72% (active)

# Reference: PubChem BioAssay (NCI)
